Results: PubChem BioAssay AID1159580 (chemical genetic matrix, 2015)
Hit rate of the full screen: of about 5,500 compounds, about 2,000 (36%) were called active. Roughly 18% stayed inconclusive and do not appear here. Cut-off read from the data, not from the text of the source: active = normalized growth mostly below about 0.91 (no sharp cut-off); inconclusive = no clear call, values can overlap the other calls; inactive = mostly above about 0.92. This is one part of the list.

Test: chemical genetic growth profiling, strain panel (AID 1159580);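 note: tested at 20 µM; growth read once vehicle control cultures reached saturation at 30 °C; 1 = growth at the plate median or of vehicle wells; lower values mean less growth of the strain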
Conditions: growth OD

Measured: normalized growth

O=C(O)/C=C/c1ccc(O)c(O)c1
inactive: S. cerevisiae deletion strains, locus YJR043C, strain POL32, stronger effect = lower value 1.01 | S. cerevisiae deletion strains, locus YJR066W, strain TOR1, stronger effect = lower value 0.95 | S. cerevisiae deletion strains, locus YKL009W, strain mrt4, stronger effect = lower value 1.05 | S. cerevisiae deletion strains, locus YKL068W, stronger effect = lower value 1.01 | S. cerevisiae deletion strains, locus YKL085W, strain MDH1 (second series), stronger effect = lower value 1.02 | S. cerevisiae deletion strains, locus YKL085W, strain MDH1, stronger effect = lower value 1.02 | S. cerevisiae deletion strains, locus YKL160W, strain elf1, stronger effect = lower value 1 | S. cerevisiae deletion strains, locus YKL190W, strain CNB1, stronger effect = lower value 1.01 | S. cerevisiae deletion strains, locus YKR001C, strain vps1, stronger effect = lower value 1 | S. cerevisiae deletion strains, locus YKR026C, strain gcn3, stronger effect = lower value 1 | S. cerevisiae deletion strains, locus YKR091W, strain srl3, stronger effect = lower value 1 | S. cerevisiae deletion strains, locus YLL001W, strain dnm1, stronger effect = lower value 0.992 | S. cerevisiae deletion strains, locus YLL026W, stronger effect = lower value 0.992 | S. cerevisiae deletion strains, locus YLL041C, strain sdh2, stronger effect = lower value 1 | S. cerevisiae deletion strains, locus YLR027C, strain aat2, stronger effect = lower value 0.989 | S. cerevisiae deletion strains, locus YLR039C, strain RIC1, stronger effect = lower value 1.01 | S. cerevisiae deletion strains, locus YLR058C, strain SHM2, stronger effect = lower value 1.01 | S. cerevisiae deletion strains, locus YLR102C, strain apc9, stronger effect = lower value 1.01 | S. cerevisiae deletion strains, locus YLR113W, strain HOG1, stronger effect = lower value 0.985 | S. cerevisiae deletion strains, locus YLR221C, strain rsa3, stronger effect = lower value 1 | S. cerevisiae deletion strains, locus YLR258W, strain gsy2, stronger effect = lower value 0.999 | S. cerevisiae deletion strains, locus YLR262C, strain YPT6 (second series), stronger effect = lower value 0.993 | S. cerevisiae deletion strains, locus YLR262C, strain YPT6, stronger effect = lower value 0.998 | S. cerevisiae deletion strains, locus YLR268W, strain sec22, stronger effect = lower value 1.03 | S. cerevisiae deletion strains, locus YLR320W, strain mms22, stronger effect = lower value 1.02 | S. cerevisiae deletion strains, locus YLR330W, strain CHS5, stronger effect = lower value 1.02 | S. cerevisiae deletion strains, locus YLR342W, strain FKS1 (second series), stronger effect = lower value 1.07 | S. cerevisiae deletion strains, locus YLR342W, strain FKS1, stronger effect = lower value 1.01 | S. cerevisiae deletion strains, locus YLR357W, strain rsc2, stronger effect = lower value 1.01 | S. cerevisiae deletion strains, locus YLR370C, strain arc18, stronger effect = lower value 1 | S. cerevisiae deletion strains, locus YLR371W, strain rom2, stronger effect = lower value 1.01 | S. cerevisiae deletion strains, locus YLR384C, strain iki3, stronger effect = lower value 0.999 | S. cerevisiae deletion strains, locus YLR418C, strain cdc73, stronger effect = lower value 1.05 | S. cerevisiae deletion strains, locus YML016C, strain PPZ1, stronger effect = lower value 1.01 | S. cerevisiae deletion strains, locus YML032C, strain rad52, stronger effect = lower value 0.998 | S. cerevisiae deletion strains, locus YML120C, strain ndi1, stronger effect = lower value 1.01 | S. cerevisiae deletion strains, locus YML124C, strain tub3, stronger effect = lower value 1 | S. cerevisiae deletion strains, locus YMR058W, strain fet3, stronger effect = lower value 1.01 | S. cerevisiae deletion strains, locus YMR078C, strain ctf18, stronger effect = lower value 1.01 | S. cerevisiae deletion strains, locus YMR125W, strain sto1, stronger effect = lower value 1 | S. cerevisiae deletion strains, locus YMR129W, stronger effect = lower value 1 | S. cerevisiae deletion strains, locus YMR205C, strain PFK2, stronger effect = lower value 0.999 | S. cerevisiae deletion strains, locus YMR223W, strain ubp8, stronger effect = lower value 0.997 | S. cerevisiae deletion strains, locus YMR231W, strain pep5, stronger effect = lower value 0.98 | S. cerevisiae deletion strains, locus YMR307W, strain GAS1, stronger effect = lower value 1.04 | S. cerevisiae deletion strains, locus YNL067W, strain RPL9B, stronger effect = lower value 0.994 | S. cerevisiae deletion strains, locus YNL071W, strain lat1, stronger effect = lower value 1.01 | S. cerevisiae deletion strains, locus YNL153C, strain GIM3, stronger effect = lower value 0.999 | S. cerevisiae deletion strains, locus YNL175C, strain NOP13, stronger effect = lower value 1 | S. cerevisiae deletion strains, locus YNL183C, strain NPR1, stronger effect = lower value 0.971 | S. cerevisiae deletion strains, locus YNL197C, strain WHI3, stronger effect = lower value 1.01 | S. cerevisiae deletion strains, locus YNL209W, strain ssb2, stronger effect = lower value 0.998 | S. cerevisiae deletion strains, locus YNL224C, strain SQS1, stronger effect = lower value 0.997 | S. cerevisiae deletion strains, locus YNL233W, strain BNI4, stronger effect = lower value 1 | S. cerevisiae deletion strains, locus YNL248C, strain rpa49, stronger effect = lower value 1 | S. cerevisiae deletion strains, locus YNL250W, strain rad50, stronger effect = lower value 1 | S. cerevisiae deletion strains, locus YNL271C, strain bni1, stronger effect = lower value 0.998 | S. cerevisiae deletion strains, locus YNL298W, strain CLA4, stronger effect = lower value 0.98 | S. cerevisiae deletion strains, locus YNL307C, strain MCK1, stronger effect = lower value 1.01 | S. cerevisiae deletion strains, locus YNL322C, strain KRE1 (second series), stronger effect = lower value 0.998 | S. cerevisiae deletion strains, locus YNL322C, strain KRE1, stronger effect = lower value 1.02 | S. cerevisiae deletion strains, locus YNR049C, strain mso1, stronger effect = lower value 1.01 | S. cerevisiae deletion strains, locus YNR052C, strain pop2, stronger effect = lower value 0.993 | S. cerevisiae deletion strains, locus YOL012C, strain htz1 0.725 | S. cerevisiae deletion strains, locus YOL147C, strain pex11, stronger effect = lower value 1.01 | S. cerevisiae deletion strains, locus YOR001W, strain rrp6, stronger effect = lower value 1.02 | S. cerevisiae deletion strains, locus YOR061W, strain CKA2, stronger effect = lower value 1.02 | S. cerevisiae deletion strains, locus YOR069W, strain VPS5, stronger effect = lower value 1.01 | S. cerevisiae deletion strains, locus YOR070C, strain gyp1, stronger effect = lower value 0.972 | S. cerevisiae deletion strains, locus YOR080W, strain dia2, stronger effect = lower value 1 | S. cerevisiae deletion strains, locus YOR083W, strain WHI5 (second series), stronger effect = lower value 1.01 | S. cerevisiae deletion strains, locus YOR083W, strain WHI5, stronger effect = lower value 1 | S. cerevisiae deletion strains, locus YOR106W, strain vam3, stronger effect = lower value 1.04 | S. cerevisiae deletion strains, locus YOR136W, strain idh2, stronger effect = lower value 1.02 | S. cerevisiae deletion strains, locus YOR144C, strain elg1, stronger effect = lower value 1.01 | S. cerevisiae deletion strains, locus YOR184W, strain ser1, stronger effect = lower value 1 | S. cerevisiae deletion strains, locus YOR231W, strain MKK1, stronger effect = lower value 1.03 | S. cerevisiae deletion strains, locus YOR265W, strain rbl2, stronger effect = lower value 0.988 | S. cerevisiae deletion strains, locus YOR270C, strain vph1, stronger effect = lower value 1 | S. cerevisiae deletion strains, locus YOR290C, strain snf2, stronger effect = lower value 1.01 | S. cerevisiae deletion strains, locus YOR316C, strain cot1, stronger effect = lower value 1 | S. cerevisiae deletion strains, locus YPL051W, strain arl3, stronger effect = lower value 0.994 | S. cerevisiae deletion strains, locus YPL055C, strain LGE1, stronger effect = lower value 1.01 | S. cerevisiae deletion strains, locus YPL078C, strain atp4, stronger effect = lower value 1 | S. cerevisiae deletion strains, locus YPL106C, strain sse1, stronger effect = lower value 0.992 | S. cerevisiae deletion strains, locus YPL240C, strain hsp82, stronger effect = lower value 1 | S. cerevisiae deletion strains, locus YPL256C, strain CLN2, stronger effect = lower value 0.985 | S. cerevisiae deletion strains, locus YPR119W, strain clb2, stronger effect = lower value 1.01 | S. cerevisiae deletion strains, locus YPR141C, strain kar3, stronger effect = lower value 1.04 | S. cerevisiae deletion strains, locus YPR163C, strain tif3, stronger effect = lower value 1 | S. cerevisiae deletion strains, locus YPR167C, strain met16, stronger effect = lower value 1.02 | S. cerevisiae deletion strains, strain wtn01, stronger effect = lower value 1.04 | S. cerevisiae strains, strain wild type, stronger effect = lower value 1.01
